Assay outcomes as filed in PubChem.
ssDAF12 agonist = activators of S. stercoralis DAF-12 nuclear receptor; 1% of 370,000 active; activation, % at 6.8 µM; HEK293 ssDAF-12/GRIP1 lit1-tk-luc reporter, luminescence; % of 3 µM dafachronic acid response;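 active = activation above the mean over all tested compounds plus 3 SD, cut at about 0.9% in these data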;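 also: 0% = DMSO-only wells and 100% = 3 µM delta7-dafachronic acid wells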
hcDAF-12 act = H. contortus DAF-12 activation, primary screen; HEK293 hcDAF-12 lit1-tk-luc reporter, luminescence; 0% DMSO, 100% Δ7-dafachronic acid; activation, % at 6.8 µM; 1.4% of 370,000 active; AID 652067;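 active = activation above the mean of all tested compounds plus 3 SD, cut at about 5.5% in these data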;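 also: 100% = response to 3 µM Δ7-dafachronic acid high control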
DAX1 inh-1 = blocks DAX1 repression of SF-1 activated StAR promoter; HEK293T StAR-luciferase reporter, SF-1/DAX-1 repression relief; inhibition, % at 6.8 µM; 1.1% of 370,000 active; AID 652010;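 active = inhibition above the mean over all tested compounds plus 3 SD, cut at about 3.6% in these data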;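 also: 0% = DAX-1 cells with DMSO and 100% = cells lacking DAX-1 with DMSO; higher inhibition means more luminescence from relief of DAX-1 repression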
hgDAF-12 ag = agonists of H. glycines DAF-12 nuclear receptor | AID 687014 | HEK293 GAL4-hgDAF12 UAS-luciferase reporter, agonist luminescence; normalized to butyrate control | activation, % at 6.8 µM | 1.8% of 370,000 active;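 active = activation above a cutoff set at the mean of all screened compounds plus 3 SD, cut at about 10% in these data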;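 also: 0% = DMSO wells and 100% = sodium butyrate wells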
DAX1 inh-2 = inhibits human nuclear receptor DAX1 | P51843 | HEK293 Gal4-DAX1 luciferase reporter, luminescence | inhibition, % at 6.75 µM | 0.99% of 340,000 active;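 active = inhibition above the mean over all tested compounds plus 3 SD, cut at about 4.2% in these data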;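 also: 0% = DAX1-transfected cells with DMSO and 100% = empty-vector control cells with DMSO; inhibition shows as a rise in luminescence from relieved DAX1 repression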
Target sequence (P51843 207-470 limits assumed): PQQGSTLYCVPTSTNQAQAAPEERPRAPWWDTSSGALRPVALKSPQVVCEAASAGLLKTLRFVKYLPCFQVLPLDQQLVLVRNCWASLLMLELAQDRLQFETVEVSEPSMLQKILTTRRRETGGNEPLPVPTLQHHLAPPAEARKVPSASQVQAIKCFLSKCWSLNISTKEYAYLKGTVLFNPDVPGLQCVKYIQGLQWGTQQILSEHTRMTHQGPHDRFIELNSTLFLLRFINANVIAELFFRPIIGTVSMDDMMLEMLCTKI
* hit, by the source's call. Only some compounds are listed: those with a hit (about 4.1% of all), similar ones and a draw of the others.

For O=C(Cc1ccc([N+](=O)[O-])cc1)Nc1nccs1 the results were ssDAF12 agonist 0, hcDAF-12 act -1, DAX1 inh-1 0, hgDAF-12 ag 0 and DAX1 inh-2 7.2*.
Screening CC(C)(C)C1CCC(=NNC(=S)Nc2cccnc2)CC1 (centres undefined) returned ssDAF12 agonist 3.8*, hcDAF-12 act -1, DAX1 inh-1 1, hgDAF-12 ag 0 and DAX1 inh-2 1.
`Cn1c(Cc2cccs2)nnc1SCC(=O)Nc1ccc(OCc2ccccc2)cc1` gave ssDAF12 agonist -2, hcDAF-12 act -2, DAX1 inh-1 2 and hgDAF-12 ag 0.
Screening CN(C)/C=C(\C#N)C(=O)Nc1ccc(F)cc1 returned ssDAF12 agonist -1, hcDAF-12 act 1, DAX1 inh-1 2, hgDAF-12 ag 6 and DAX1 inh-2 1.
For COc1ccc(NC(=O)O/N=C/c2ccccc2)cc1 the results were ssDAF12 agonist -1, hcDAF-12 act 2, DAX1 inh-1 1, hgDAF-12 ag 11* and DAX1 inh-2 3.
For CC(C)(C)Cc1nnc(NC(=O)c2ccc3c(c2)OCO3)s1 the results were ssDAF12 agonist -1, hcDAF-12 act -1, DAX1 inh-1 1, hgDAF-12 ag 5 and DAX1 inh-2 -1.
CCCc1cc(C(=O)Nc2ccc(F)cc2F)no1 was read as ssDAF12 agonist 0, hcDAF-12 act 1, DAX1 inh-1 1, hgDAF-12 ag 13* and DAX1 inh-2 2.
N#C/C(=N\Nc1ccccc1)C(=N)N1CCCCCC1 was read as ssDAF12 agonist 1, hcDAF-12 act 5, DAX1 inh-1 2, hgDAF-12 ag 10 and DAX1 inh-2 6.8*.
O=CN1N=C(c2ccccc2)CC1c1ccccc1[N+](=O)[O-] (centres undefined) was read as ssDAF12 agonist 0, hcDAF-12 act 1, DAX1 inh-1 0, hgDAF-12 ag 1 and DAX1 inh-2 1.
For COc1ccc(C2=Nc3ccccc3NC(=O)C2N(C(=O)c2cnc(C)cn2)c2ccc(N3CCOCC3)cc2)cc1 (centres undefined) the results were ssDAF12 agonist -1, hcDAF-12 act 0, DAX1 inh-1 3.7* and hgDAF-12 ag 5.
Screening COc1cc(/C=N/N=C(/N)c2nonc2N)cc(Br)c1OCc1cccc(C)c1 returned ssDAF12 agonist -1, hcDAF-12 act -2, DAX1 inh-1 0, hgDAF-12 ag 7 and DAX1 inh-2 0.
For CC(C)(C)c1ccc(S(=O)(=O)NCC(=O)N2CCN(c3ncccn3)CC2)cc1 the results were ssDAF12 agonist -1, hcDAF-12 act -2, DAX1 inh-1 -1 and hgDAF-12 ag -1.
`CCn1ncc(C(=O)Nc2ccc(F)cc2)c1C` gave ssDAF12 agonist 1.7*, hcDAF-12 act 5, DAX1 inh-1 1, hgDAF-12 ag 8 and DAX1 inh-2 3.
O=C(Nc1ccccc1)N(O)c1ccc(Cl)cc1 was read as ssDAF12 agonist 1.6*, hcDAF-12 act 4, DAX1 inh-1 0, hgDAF-12 ag 5 and DAX1 inh-2 1.
For O=C1NC(=S)CN1c1ccccc1 the results were ssDAF12 agonist -1, hcDAF-12 act -1, DAX1 inh-1 0, hgDAF-12 ag 0 and DAX1 inh-2 5.6*.
`Cc1ccc(-c2nc3cccnc3s2)cc1NS(=O)(=O)c1cccs1` gave ssDAF12 agonist 0, hcDAF-12 act 6.1*, DAX1 inh-1 1, hgDAF-12 ag 5 and DAX1 inh-2 3.
CCOc1cc(OCC)cc(C(=O)N2CCC[C@@H]2C(=O)N2CCC[C@@H]2C(=O)NCc2ccccc2Cl)c1 was read as ssDAF12 agonist 1.0*, hcDAF-12 act 2, DAX1 inh-1 -1 and hgDAF-12 ag 3.
Screening CN(Cc1ccccc1)C(=O)OCc1cn(Cc2ccc(C(F)(F)F)cc2)nn1 returned ssDAF12 agonist -1, hcDAF-12 act -2, DAX1 inh-1 0 and hgDAF-12 ag -1.
`Cc1onc(C(=O)N2CCN(C(c3ccc(Cl)cc3)c3ccc(Cl)cc3)CC2)c1[N+](=O)[O-]` gave ssDAF12 agonist -1, hcDAF-12 act -1 and hgDAF-12 ag -9.
Screening Clc1ccc([C@H]2OC[C@@]3(CNCC4CC4)CS[C@H](c4ccc(Cl)cc4)N23)cc1 returned ssDAF12 agonist -1, hcDAF-12 act -1, DAX1 inh-1 1 and hgDAF-12 ag 0.
`O=C(CSc1ccccc1)Nc1cc(S(=O)(=O)N2CCOCC2)ccc1N1CCOCC1` gave ssDAF12 agonist -1, hcDAF-12 act 1, DAX1 inh-1 0, hgDAF-12 ag 4 and DAX1 inh-2 4.3*.
`CC(C)(C)NC(=S)NNC(=O)c1ccc2ncccc2c1` gave ssDAF12 agonist 0, hcDAF-12 act 4, DAX1 inh-1 3.8*, hgDAF-12 ag 11* and DAX1 inh-2 2.
For Cc1ccc(NC(=O)c2cc(-c3ccco3)on2)cc1C the results were ssDAF12 agonist 0, hcDAF-12 act 2, DAX1 inh-1 0, hgDAF-12 ag 13* and DAX1 inh-2 2.
`Cc1cc(Cl)c2oc(C(=O)N3CCN(C4CCS(=O)(=O)C4)CC3)c(C)c2c1` (centres undefined) gave ssDAF12 agonist -1, hcDAF-12 act 0, DAX1 inh-1 0, hgDAF-12 ag -2 and DAX1 inh-2 1.
Screening O=C(NC1CCCC1)C1CCN(S(=O)(=O)c2ccc3[nH]c(=O)oc3c2)CC1 returned ssDAF12 agonist -1, hcDAF-12 act 1, DAX1 inh-1 -1 and hgDAF-12 ag 1.
For COc1cccc(-n2nnc3c(=O)n(CC(=O)N4CCC(Cc5ccccc5)CC4)cnc32)c1 the results were ssDAF12 agonist 1.2*, hcDAF-12 act 5, DAX1 inh-1 -1, hgDAF-12 ag 6 and DAX1 inh-2 -1.
Cc1onc(-c2ccccc2Cl)c1C(=O)NCC1CCCO1 (centres undefined) was read as ssDAF12 agonist -1, hcDAF-12 act -1, DAX1 inh-1 0, hgDAF-12 ag 0 and DAX1 inh-2 -1.
CCc1ccc(C2=NN(C(=O)CCC(=O)O)C(c3cccs3)C2)cc1 (centres undefined) was read as ssDAF12 agonist 0, hcDAF-12 act 1, DAX1 inh-1 -1, hgDAF-12 ag 6 and DAX1 inh-2 4.7*.
For CN(C)CC[n+]1ccc(C(=O)c2ccccc2)cc1 the results were ssDAF12 agonist 0, hcDAF-12 act -1, DAX1 inh-1 0, hgDAF-12 ag 0 and DAX1 inh-2 5.1*.
Screening Nc1[nH]c(C(=O)c2ccccc2)c(-c2ccc(Br)cc2)c1C(=O)N1CCN(CCO)CC1 returned ssDAF12 agonist -2, hcDAF-12 act 0 and hgDAF-12 ag 3.
`COC(=O)c1ccc(COc2ccc(/C=N/Nc3nc(C)cc(=O)[nH]3)cc2)cc1` gave ssDAF12 agonist -1, hcDAF-12 act 2, DAX1 inh-1 1, hgDAF-12 ag 5 and DAX1 inh-2 5.8*.
`O=C1C=C[C@H]2CC[C@@H](O)[C@@H]1[C@@H]2Sc1ccccc1` gave ssDAF12 agonist -1, hcDAF-12 act -2, DAX1 inh-1 -1 and hgDAF-12 ag -4.
